Screening data from PubChem.
A selection: hits, their analogues and other compounds. The true share with any hit is near 12%.
BAZ2B block: inhibitors of human BAZ2B bromodomain. 360,000 tested, 4.4% active. AlphaScreen BAZ2B-H3K14Ac peptide displacement. Q9UIF8. Potency, µM (doses to about 114 µM), for the others: at the highest dose activity change, negative = inhibition, usual class: inhibitors; note: % is set by controls: 0 for no effect and ±100 for the full control effect; nearly all actives have a fitted effect of over 60% in size
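Multi-concentration screen (max 110 uM) measuring displacement of acetylated histone H3 peptide from BAZ2B by AlphaScreen, using 50 nM protein, 50 nM peptide and 10 ug/mL streptavidin donor plus Ni-chelate acceptor beads.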
L3MBTL1 inh: blocks human L3MBTL1 | 230,000 tested, 0.66% active | AlphaScreen L3MBTL1–H3K9me1 peptide binding | Potency, µM (series often up to 57.1 µM), without a hit: at the top dose activity, negative = inhibition, most hits filed as inhibitors; note: % is set by controls: 0 for no effect and ±100 for the full control effect; nearly all actives have a fitted effect of over 60% in size
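AlphaScreen assay: L3MBTL1 (50 nM final) was preincubated 30 min at room temperature with biotinylated H3(1-15)K9me1 peptide (75 nM final), then 30 min with library compounds; streptavidin donor and nickel chelate acceptor beads (10 ug/mL final) added, 30 min dark.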
Sfp inh: Sfp phosphopantetheinyl transferase inhibition; Q9F4F7; Biochemical Sfp PPTase activity, qHTS; Potency, µM, for the others: largest response in the series, negative = inhibition, hits mostly inhibitors; 310,000 tested, 3.5% active; AID 1490;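 note: the enzyme is Sfp with the accession as filed and its product quenches rhodamine fluorescence; 0% = enzyme reaction without inhibitor and -100% = no enzyme wells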
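Buffer: 50 mM Hepes-Na pH 7.6, 10 mM MgCl2, 0.01% Nonidet P-40, 0.01% BSA. Enzyme 15 nM, pre-exposed to compound 15 min; substrates then added and fluorescence change tracked over 30 min.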
HP1b binding inh: HP1-beta chromodomain-methylated histone interaction inhibition | P83916 | AlphaScreen HP1-beta / biotin-H3K9me3 peptide binding | Potency, µM (titrated, usually from 114 µM), for inactives: at the highest dose activity change, negative = inhibition, actives largely listed as inhibitors | 390,000 tested, 0.56% active | AID 540317; note: nearly all actives have a fitted effect of over 70% in size
Target sequence (P83916 whole entry, looked up): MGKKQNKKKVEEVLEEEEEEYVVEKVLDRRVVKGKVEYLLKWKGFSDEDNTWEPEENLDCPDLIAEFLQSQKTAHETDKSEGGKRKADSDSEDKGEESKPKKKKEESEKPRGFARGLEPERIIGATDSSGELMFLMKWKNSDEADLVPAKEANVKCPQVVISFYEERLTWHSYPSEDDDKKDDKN
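AlphaScreen: HP1-beta (50 nM) preformed 30 min with biotin-H3(1-18)K9me3 peptide (50 nM) in PBS pH 7.4, 0.01% Tween-20. Compound added for 30 min at RT, then streptavidin donor/nickel chelate acceptor beads (10 ug/mL) for 30 min.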
G9a inh: G9a (human) methyltransferase inhibition. Q96KQ7. G9a H3K9 monomethylation, AlphaScreen, 2 h. Potency, µM (doses to about 102 µM), inactives show at the highest dose activity, negative = inhibition, actives largely listed as inhibitors. 350,000 tested, 8.8% active. AID 504332; note: % is set by controls: 0 for no effect and ±100 for the full control effect; nearly all actives have a fitted effect of over 75% in size
Target sequence (Q96KQ7 913-1193 limits assumed): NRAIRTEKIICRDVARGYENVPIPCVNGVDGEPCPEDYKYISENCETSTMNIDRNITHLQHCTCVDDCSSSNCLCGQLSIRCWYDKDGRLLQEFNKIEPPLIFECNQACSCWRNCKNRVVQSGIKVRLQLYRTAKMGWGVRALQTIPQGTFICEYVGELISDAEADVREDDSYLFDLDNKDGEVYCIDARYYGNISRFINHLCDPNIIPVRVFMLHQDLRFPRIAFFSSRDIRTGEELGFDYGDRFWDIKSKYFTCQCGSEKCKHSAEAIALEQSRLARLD
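AlphaScreen read-out: biotin-H3K9 peptide (500 nM) methylation by 20 nM enzyme with 20 uM SAM, 2 h at room temperature after 15 min compound preincubation; anti-monomethyl H3K9 antibody plus donor/acceptor beads, 10 min dark.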
JMJD2A Tudor inh: JMJD2A Tudor domain (human) inhibition | Potency, µM (titrated, usually from 114 µM), inactives show top-dose activity change, negative = inhibition, actives largely listed as inhibitors | 390,000 tested, 4.4% active | AID 504339 | AlphaScreen JMJD2A-Tudor / H3K4me3 peptide binding; note: % is set by controls: 0 for no effect and ±100 for the full control effect; nearly all actives have a fitted effect of over 50% in size
Numbers without * were called inactive; ? = inconclusive; . = not tested or not shown; [ ] = another dose, or the depositor's remark. Calls come from the whole dose curve; as a rule, active = well fitted curve in the direction sought with a large enough effect; inconclusive = small, poorly fitted or top-dose-only effect, or another doubt; inactive = no such curve, though single readings can be large; an effect the other way counts as inactive or inconclusive. Potency is the fitted concentration of half-maximal effect.

SMILES	BAZ2B block	L3MBTL1 inh	Sfp inh	HP1b binding inh	G9a inh	JMJD2A Tudor inh
COc1ccc(C(=O)Nc2ccccc2N2CCCC2)cc1	?	.	3.2%	19.7%	-7.3%[2.33 µM]	-23.4%
CC(C)Oc1ccc(/C(O)=C2/C(=O)C(=O)N(CCN3CCNCC3)C2c2ccc(C(C)C)cc2)cc1 (stereo not drawn)	-11.0%	.	6.2%	23.7%	-5.3%[12.7 µM]	-6.4%
Clc1ccc(CN2CCC(Cc3ccccc3)CC2)cc1	31.6µM*	9.2%	?	?	4.47µM*	20µM*
O=C(O)c1ccc(N/N=C/c2cn(Cc3ccc(F)cc3)c3ccccc23)cc1	44.7µM*	-5.9%	-13.2%	-30.9%	44.7µM*	56.2µM*
COc1cc(CN2CCC(C(=O)NCCC(C)C)CC2)ccc1OCc1ccccc1	-36.9%	-4.3%	10.4%	?	50.1µM*	28.2µM*
COc1cc2c(cc1OC)C(c1cc(Br)ccc1F)N(C(=O)CCl)CC2 (stereo not drawn)	-14.7%	.	-5.4%	20.5%	?	?
O=C(N/N=C/c1sc(N2CCOCC2)nc1-c1ccccc1)c1ccccc1Cl	2.5%	14.6%	-4.2%	-8.4%	34.6%[59 µM]	-15.8%[11.4 µM]
Cc1ccc(C(=O)N(CC(=O)NC2CCCC2)c2ccccc2Cl)s1	0.9%	.	7.6%	50.4%	5.4%	-1.8%
Cc1onc(C(=O)Nc2c(C)n(C)n(-c3ccccc3)c2=O)c1[N+](=O)[O-]	?	.	79.4µM*	-9.4%	.	-18.1%
CCC1Sc2ccc(S(=O)(=O)CCC(=O)Nc3ccc(NC(C)=O)cc3)cc2NC1=O (stereo not drawn)	-13.2%	.	10.7%	25.0%	3.6%[59 µM]	-9.0%
Cc1cccc(NC(=O)CSc2nc3c([nH]c4ccccc43)c(=O)n2C)c1C	-1.4%	.	.	13.2%[57 µM]	11.7%[59 µM]	-14.5%
Cc1noc(C)c1-c1ccc2ncnc(NCc3ccc(C(F)(F)F)cc3)c2c1	.	.	16.2%	.	.	-21.4%
Cc1nnnn1/C(=C\c1ccccc1)C(=O)OCC(=O)NC(C)(C)C	-3.4%	0.1%	-7.5%	30.7%	12.0%[59 µM]	-7.6%
CC1CCCCN1Cc1nc2ccccc2c(=O)[nH]1 (stereo not drawn)	-33.1%	2.0%	-9.2%	15.2%	5.2%[12.7 µM]	79.4µM*
Cc1ccc(C)c(CSc2ncccc2C(=O)O)c1	-35.8%	11.1%	-1.2%	1.7%	50.1µM*	-17.4%
COc1ccc(CCC(=O)Nc2cc([N+](=O)[O-])ccc2OC)cc1	-23.2%	-8.0%	-2.7%	15.3%	-4.7%	-17.9%
Cc1ccc(N2C(=O)NC3(CCCCC3)C2=O)cc1	1.4%	1.0%	8.2%	28.9%	21.1%	2.3%
COc1ccc(C(C)=O)cc1COC(=O)CSC(C)C(=O)Nc1cc(C)on1 (stereo not drawn)	0.3%	-0.1%	.	8.9%	-31.1%	-0.7%
COc1ccc(C2SCCN2C(=S)Nc2ccc(F)cc2)cc1 (stereo not drawn)	4.6%	8.4%	-9.1%	-14.3%	39.8µM*	2.8%[57.1 µM]
O=C(CCc1nnc2ccc(NCc3ccco3)nn12)N1CCN(c2ccccc2F)CC1	70.8µM*	.	3.3%	30.1%	.	?
COc1ccc(NC(=O)CSc2nc3ccccc3nc2N2CCC(C)CC2)cc1	13.9%	.	.	73.2%	54.8%[59 µM]	16.5%
Cc1cc(C)n(-c2cc(-n3nc(C)cc3C)ncn2)n1	6.7%	3.2%	-2.3%	46.6%	?	-0.6%
CCCCN(CCCC)C(=S)N/N=C/c1c(C)[nH]n(-c2ccccc2)c1=O	10µM*	-7.8%	-4.8%	3.4%	?	79.4µM*
O=C(NCc1ccc2[nH]c3c(c2c1)CCCC3)c1ccc(S(=O)(=O)N2CCCCC2)cc1	-32.4%	-12.3%	7.7%	7.1%	70.8µM*	-21.1%
CCn1cc2nc(SCc3ccccc3F)n(Cc3ccc(C)cc3)c(=O)c2n1	-2.0%	.	.	15.7%	-6.7%[59 µM]	-14.3%
O=C(NNc1nc2ccccc2s1)Nc1ccc(Cl)c(Cl)c1	-29.7%	.	56.2µM*	36.9%	?	-4.4%
